The source of these data is PubChem BioAssay (NCI).

Test systems include SR leukemia; RPMI-8226 leukemia; OVCAR-8 ovarian; OVCAR-5 ovarian; OVCAR-4 ovarian; SK-OV-3 ovarian; IGROV1 ovarian; OVCAR-3 ovarian; HS 578T breast; NCI/ADR-RES ovarian; T-47D breast; BT-549 breast; MDA-MB-435 melanoma; SW-620 colon; MCF7 breast; HCT-116 colon; HCC-2998 colon; KM12 colon.
Common to all, as to assay: NCI-60 one-dose screen, 48 h (100 = growth as untreated, 0 = no growth, -100 = all killed)
Common to all, as to conditions: 10 µM unless noted

Molecules are shown by their SMILES. Compounds without any hit were thinned out: in the full panel of roughly 83,000, 20% have a hit.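 Single-dose data. Exposure time 48 hours. Values below 10 considered active.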 Values without a mark were called inactive. Calls of active or inactive are those of the source.

Consider `O=S1(=O)CCC(N(/N=C/c2ccco2)c2ccccc2)C1` (centres undefined), for which the growth with SR leukemia is 91%; in the test with RPMI-8226 leukemia it was 100%; in the test on OVCAR-8 ovarian, 94.7%; in the test with OVCAR-5 ovarian it was 107%; in the test with OVCAR-4 ovarian, 127%; with SK-OV-3 ovarian it was 110%. The growth is 104% in the test on IGROV1 ovarian; 105% with OVCAR-3 ovarian; 94.3% in the test with HS 578T breast; 98.7% with NCI/ADR-RES ovarian; 103% with T-47D breast; 101% with BT-549 breast. Moreover, the growth with MDA-MB-435 melanoma is 107%; with SW-620 colon it was 95.4%; in the test on MCF7 breast, 96.4%; in the test with HCT-116 colon, 97.4%; with HCC-2998 colon, 97.6%; in the test on KM12 colon, 103%.
`S=c1[nH]nc(-c2cc3ccc2CCc2ccc(cc2)CC3)n1C1CC1`: the growth in the test with SR leukemia was 109%; in the test with RPMI-8226 leukemia it was 106%; in the test with OVCAR-8 ovarian, 107%; in the test with OVCAR-5 ovarian it was 99.1%; with OVCAR-4 ovarian it was 89.4%; in the test on SK-OV-3 ovarian it was 113%. Further, the growth with IGROV1 ovarian was 101%; in the test on OVCAR-3 ovarian it was 108%; in the test with HS 578T breast, 101%; with NCI/ADR-RES ovarian it was 103%; in the test on T-47D breast it was 97.7%; in the test on BT-549 breast it was 107%. Further, the growth in the test on MDA-MB-435 melanoma was 97.3%; in the test with SW-620 colon, 99.8%; with MCF7 breast, 90.5%; in the test with HCT-116 colon, 92.3%; in the test with HCC-2998 colon, 115%; with KM12 colon, 99.6%.
`NC1=NN(O)C2=CC([N+](=O)[O-])C=CC2=N1` (centres undefined): the growth was 94.8% in the test with SR leukemia; 99.2% in the test with RPMI-8226 leukemia; 99.4% in the test with OVCAR-8 ovarian; 118% in the test on OVCAR-5 ovarian; 108% in the test with OVCAR-4 ovarian; 100% in the test with SK-OV-3 ovarian. The growth with IGROV1 ovarian was 120%; in the test on OVCAR-3 ovarian, 99.8%; with HS 578T breast, 98.8%; in the test on NCI/ADR-RES ovarian it was 93.4%; with T-47D breast, 101%; with BT-549 breast it was 104%. In addition, the growth with MDA-MB-435 melanoma was 109%; in the test with SW-620 colon, 110%; with MCF7 breast it was 96.1%; with HCT-116 colon, 107%; in the test with HCC-2998 colon, 97.2%; with KM12 colon, 103%.
Consider `CO[C@H]1NC(=O)N(S(=O)(=O)c2ccc(Cl)cc2)[C@@H]1OC`, for which the growth with SR leukemia is 93.9%; with RPMI-8226 leukemia, 96.1%; in the test on OVCAR-8 ovarian, 106%; in the test on OVCAR-5 ovarian, 111%; in the test with OVCAR-4 ovarian, 108%; with SK-OV-3 ovarian, 102%. In addition, the growth in the test on IGROV1 ovarian is 124%; in the test with OVCAR-3 ovarian, 108%; in the test with HS 578T breast it was 100%; with NCI/ADR-RES ovarian, 110%; in the test on T-47D breast, 105%; with BT-549 breast, 108%. Further, the growth was 97.3% in the test on MDA-MB-435 melanoma; 108% in the test on SW-620 colon; 99.4% with MCF7 breast; 110% with HCT-116 colon; 110% in the test on HCC-2998 colon; 103% in the test with KM12 colon.
Take `C=C[C@@H]1C[C@@H]2Cc3cc(Cl)ccc3N1O2`: the growth is 92.4% with SR leukemia; 84.9% with RPMI-8226 leukemia; 99.4% in the test with OVCAR-8 ovarian; 97.8% with OVCAR-5 ovarian; 102% in the test on OVCAR-4 ovarian; 101% in the test with SK-OV-3 ovarian. Besides, the growth was 112% in the test with IGROV1 ovarian; 109% in the test with OVCAR-3 ovarian; 97.1% with HS 578T breast; 101% with NCI/ADR-RES ovarian; 103% in the test on T-47D breast; 105% in the test with BT-549 breast. For the same compound, the growth in the test with MDA-MB-435 melanoma was 92.5%; with SW-620 colon it was 96.7%; with MCF7 breast it was 112%; in the test on HCT-116 colon it was 98.2%; in the test on HCC-2998 colon, 94.2%; with KM12 colon, 97.3%.
In the case of `Cc1ccc(/C=C2\CN(C(=O)CCN3CCC(=NO)CC3)C/C(=C\c3ccc(C)cc3)C2=O)cc1`, the growth in the test with SR leukemia was -0.19% (active); with RPMI-8226 leukemia, -9.83% (active); in the test with OVCAR-8 ovarian, 20.4%; in the test on OVCAR-5 ovarian, -8.32% (active); with OVCAR-4 ovarian, 20.9%; in the test on SK-OV-3 ovarian it was 87.8%. In addition, the growth was -14% (active) with IGROV1 ovarian; 8.71% (active) with OVCAR-3 ovarian; 6.55% (active) in the test with HS 578T breast; 14.6% in the test with NCI/ADR-RES ovarian; 16.4% in the test with T-47D breast; 11.2% with BT-549 breast. For the same compound, the growth in the test with MDA-MB-435 melanoma is -39.8% (active); in the test with SW-620 colon, -34.1% (active); with MCF7 breast, -3.62% (active); in the test with HCT-116 colon it was -74.5% (active); in the test with HCC-2998 colon, -70.7% (active); in the test with KM12 colon, -75.3% (active).
`CCOC(=O)/C(C#N)=C1/C(=O)Nc2ccccc21`: the growth in the test with SR leukemia was 149%; in the test on RPMI-8226 leukemia it was 111%; with OVCAR-8 ovarian, 108%; in the test on OVCAR-5 ovarian, 104%; in the test on OVCAR-4 ovarian, 114%; in the test with SK-OV-3 ovarian, 117%. Also, the growth in the test with IGROV1 ovarian was 109%; in the test on OVCAR-3 ovarian, 134%; with HS 578T breast, 121%; in the test on NCI/ADR-RES ovarian it was 112%; in the test on T-47D breast it was 98.7%; with BT-549 breast it was 112%. In addition, the growth in the test with MDA-MB-435 melanoma was 119%; in the test on SW-620 colon, 109%; in the test with MCF7 breast it was 103%; with HCT-116 colon it was 98.4%; in the test with HCC-2998 colon, 109%; with KM12 colon, 112%.
Turning to `O=C(O)c1cn(C2CC2)c2cc(N3CCN(C(=O)/C=C/c4ccc(Cl)cc4)CC3)c(F)cc2c1=O`, the growth is 79.7% with SR leukemia; 70.7% in the test with RPMI-8226 leukemia; 80.5% with OVCAR-8 ovarian; 91% in the test on OVCAR-5 ovarian; 81% in the test on OVCAR-4 ovarian; 66.4% with SK-OV-3 ovarian. Also, the growth was 67.2% in the test on IGROV1 ovarian; 78.8% in the test with OVCAR-3 ovarian; 65.4% with HS 578T breast; 86.1% with NCI/ADR-RES ovarian; 65.5% in the test on T-47D breast; 50.1% in the test on BT-549 breast. For the same compound, the growth is 82.5% in the test on MDA-MB-435 melanoma; 102% in the test with SW-620 colon; 89% with MCF7 breast; 74.8% in the test with HCT-116 colon; 90.4% with HCC-2998 colon; 82.7% with KM12 colon.
